The campaign covered roughly 2,400 compounds. About 1,800 (75%) were called active. The set was probably picked from earlier hits. The list is a sample of the results. Values without a mark were called inactive. No stated cut-off is given here; in the data, active means inhibition above about 22%; inactive means the rest.
Test: nonselective antagonists in TAAR1 counter-screen cells, counter-screen for hTAAR1 antagonist project, cell-based, fluorescence, calcium (AID 651780);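 further: CHO-Ga16 host cells stimulated with ATP at an EC80 level; 0% = agonist EC80 plus vehicle and 100% = vehicle without agonist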
Settings: counterscreen cell line, antagonist mode, at 3 µM, active compounds read high
With C=CCC[C@@H](Cc1ccc(F)cc1)C(=O)O[C@H](CNC(=O)[C@H](CC=C)CC(=O)N(CCO)Cc1ccccc1)c1ccccc1 the inhibition was 39.2% (active). For Cc1ccccc1NC(=O)Cc1nc(COC(=O)C(C)(C)Oc2ccc(Cl)cc2)cs1, the inhibition was 33.4% (active). With O=C(NCCN1CCOCC1)c1ccc(/C=C2\Sc3ccccc3N(Cc3ccc(F)cc3)C2=O)cc1 the inhibition was 35.2% (active). With Cc1ccccc1OCC(=O)Nc1ccc(N2CCN(C(=O)C(C)C)CC2)c(Cl)c1 the inhibition was 43.2% (active). In the case of Cc1ccc(C)c(N2CCN(C(=O)CCCCCn3c(=S)[nH]c4ccc(N5CCOCC5)cc4c3=O)CC2)c1, the inhibition is reported as 44.4% (active). In the case of CN(c1ccccc1)S(=O)(=O)c1cc(C(=O)Nc2nc3ccccc3[nH]2)ccc1Cl, the inhibition is reported as 39.7% (active). In the case of CCOC(=O)C1C(c2ccc(OC)c(OC)c2)c2c([nH][nH]c2=O)CC1(C)O (stereo not given), the inhibition is reported as 25.2% (active). With Cc1ccc2cccc(OCCCOc3ccccc3CO)c2n1 the inhibition was 20.3%. For COc1ccc(-c2cc(C(=O)N(C)Cc3ccccc3)c3ccccc3n2)cc1, the inhibition was 27.7% (active). For O=C(N/N=C/c1ccc(Cl)c(Cl)c1)c1ccc2nc[nH]c2c1, the inhibition was 27.9% (active). For OC(c1ccccc1)(c1ccccc1)C1CCN(CCCOc2ccc(-c3ccsc3)cc2)CC1, the inhibition was 40.2% (active). For O=C(NCCN1C(=O)S/C(=C\c2cccnc2)C1=O)c1ccc(S(=O)(=O)N2CCCC2)cc1, the inhibition was 13%. With O=S(=O)(c1cccs1)N1CCCc2nc(-c3ccc(Br)cc3)ccc21 the inhibition was 33.3% (active). With COc1cc(SC#N)ccc1N=Cc1c(C)[nH]n(-c2ccc(C)cc2)c1=O the inhibition was 87.2% (active). In the case of O=C(Oc1ccc(-c2nnco2)cc1)c1ccc(F)c(S(=O)(=O)N2CCOCC2)c1, the inhibition is reported as 32.8% (active). O=C(CN1CCCSc2ccccc21)N1CCN(S(=O)(=O)c2cccc(F)c2)CC1 showed an inhibition of 19.4%. In the case of Cc1cccc(C)c1NC(=O)CNC(=O)C1CCCC1, the inhibition is reported as 5.58%. With CCN1CCc2c(C#N)c(NCc3ccccc3)nc(NCCO)c2C1 the inhibition was 5.04%. In the case of CSCCC(NC(=O)COc1ccccc1)C(=O)OCCOc1ccc(Br)cc1 (stereo not given), the inhibition is reported as 21.9% (active). For O=C(OCC(=O)N(CCc1ccccc1)Cc1ccccc1)c1ccccc1[N+](=O)[O-], the inhibition was 33.2% (active). With C=CCn1c(SCc2cccc(F)c2)nc2cc(C(=O)N3CCC(C(N)=O)CC3)ccc2c1=O the inhibition was 25.6% (active). In the case of COc1ccc(CC(=O)Nc2c(C(N)=O)oc3ccccc23)cc1, the inhibition is reported as 22.3% (active). In the case of COC(=O)Cc1nnn2c1[C@H](C)[C@H](c1ccccc1Br)OCC2, the inhibition is reported as 0.66%. For COc1ccc(NC(=O)C2CCCN(S(=O)(=O)c3cccc4cccnc34)C2)cc1OC (stereo not given), the inhibition was 29.3% (active). In the case of Clc1ccc(Nc2ncnc3c2nnn3Cc2ccccc2)cc1, the inhibition is reported as 9.4%. In the case of COc1cc(OC)cc(C(=O)OCC(=O)Nc2sccc2C(N)=O)c1, the inhibition is reported as 27.8% (active). In the case of CCNS(=O)(=O)c1ccc(CCC(=O)N2CCN(c3cc(Cl)ccc3C)CC2)cc1, the inhibition is reported as 37.1% (active). In the case of Cn1c(C(=O)NCCc2ccsc2)cc2c(=O)n(C)c3ccccc3c21, the inhibition is reported as 27.8% (active). In the case of CCOc1ccc(N2CC(C(=O)N/N=C/c3sccc3C)CC2=O)cc1 (stereo not given), the inhibition is reported as 10.5%. In the case of O=c1[nH]c(CSc2ncc(-c3ccc(F)cc3)n2Cc2ccco2)nc2ccccc12, the inhibition is reported as 29.8% (active). For O=C(CCc1ccccc1)Nc1cccc(-c2nnc(-c3ccco3)o2)c1, the inhibition was 25.8% (active). Molecule CSC(=S)N/N=C/c1c[nH]c2ccccc12 has an inhibition of 19.5%. In the case of O=C(N/N=C/c1ccc(OC(=O)c2ccccc2Cl)cc1)c1ccc(O)cc1, the inhibition is reported as 36.3% (active). In the case of C[C@@H]1CN([C@@H](C)CO)S(=O)(=O)c2ccc(C#Cc3cccc(F)c3)cc2O[C@H]1CN(C)S(=O)(=O)c1cn(C)cn1, the inhibition is reported as 38.3% (active). For NNC(=O)CNC(c1ccccc1)c1cc(Cl)ccc1NC(=O)c1ccccc1 (stereo not given), the inhibition was 22.9% (active). For O=C(COC(=O)c1ccccc1SCC(=O)N1CCCC1)Nc1ccccc1OC(F)F, the inhibition was 27.2% (active). In the case of CC(=O)OCCN(CCCn1c(-c2ccncc2)nc2ccccc21)c1nc(-c2ccc(C)cc2)cs1, the inhibition is reported as 24.1% (active). In the case of COc1cc(/C=C2/C(=O)ON=C2C)ccc1OCc1ccccc1F, the inhibition is reported as 57.1% (active). In the case of COc1ccc(-c2cc(C(=O)Nc3ccccc3O)c3ccccc3n2)cc1, the inhibition is reported as 32.2% (active). For C[C@H](O)[C@@H]1C(=O)N2CCc3c([nH]c4c(-c5ccc6c(c5)OCO6)cccc34)[C@@H]2C[C@@H]1N(C)C(=O)c1ccco1, the inhibition was 35.2% (active). In the case of CC(C)N(Cc1ccccc1)C(=O)COC(=O)c1ccccc1SCC(=O)N1CCCC1, the inhibition is reported as 30.8% (active). In the case of COC(=O)c1sccc1NC(=O)c1cc(OC)c(OC)c(OC)c1, the inhibition is reported as 21.3%. For COc1ccc2[nH]c(=O)c(CN(Cc3cccnc3)S(=O)(=O)c3ccccc3F)cc2c1, the inhibition was 34.9% (active). For COc1ccc(/C=C/C(=O)Nc2ccc(C34CC5CC(CC(O)(C5)C3)C4)cc2)cc1OC, the inhibition was 37% (active). O=C(COC(=O)c1c2c(nc3ccccc13)CCCC2)c1ccc(Br)s1 showed an inhibition of 20.1%. Work on O=C(Nc1ccc(-c2nnc(-c3ccccc3)o2)cc1)c1ccc(Br)o1 yielded an inhibition of 16%. In the case of COc1ccc(CCNC(=O)C(=O)NCC2OCCN2S(=O)(=O)c2ccc(OC)c(C)c2)cc1 (stereo not given), the inhibition is reported as 23.7% (active). In the case of Cc1ccc2c(c1)N(CC(=O)NCCc1ccc(Cl)cc1)C(=O)c1cccnc1O2, the inhibition is reported as 22.1% (active). In the case of COc1ccc(CCNC(=O)c2ccc(CS(=O)(=O)c3ccc(Br)cc3)o2)cc1OC, the inhibition is reported as 35% (active). With COc1ccc(CCNC2=C(Cl)C(=O)N(Cc3ccccc3)C2=O)cc1OC the inhibition was 31.3% (active). For O=C(NCC1CCCO1)c1cc2c([nH]c3ccccc32)c(-c2ccc(F)cc2)n1 (stereo not given), the inhibition was 30.9% (active). With Oc1ccc(/C=N/Nc2nc(-c3ccccc3F)nc3ccccc23)c(O)c1 the inhibition was 38.2% (active). Work on Cc1cccc(NC(=O)c2ccc(COc3ccccc3[N+](=O)[O-])o2)n1 yielded an inhibition of 15.8%. In the case of Cc1cccc(NC(=O)c2nc[nH]c2C(=O)NCC(=O)OCc2ccccc2)c1, the inhibition is reported as 26% (active). For COc1ccc(CN(C)C(=O)c2cc(-c3ccc(C)cc3C)nc3ccccc23)c(OC)c1OC, the inhibition was 28% (active). In the case of CC(=O)n1cc([C@H]2C=C(C(=O)N3CCOCC3)O[C@@H](OCc3ccc(CO)cc3)C2)c2ccccc21, the inhibition is reported as 24.4% (active). With O=C(O)c1ccc(NC(=O)c2cn(-c3ccccc3)nc2-c2ccc(Cl)cc2)cc1 the inhibition was 36.1% (active). For O=C(COC(=O)CCCSc1nc2ccccc2[nH]1)Nc1ccc(Oc2ccccc2)cc1, the inhibition was 39.8% (active). In the case of O=C(NCCN1CCOCC1)c1ccccc1N1C(=O)[C@@H]2Cc3c([nH]c4ccccc34)C(c3cccc(Cl)c3)N2C1=O (stereo not given in full), the inhibition is reported as 26.3% (active). In the case of COc1ccc(C(=O)Nc2cccc(NC(=O)c3ccc(OC)cc3OC)n2)c(OC)c1, the inhibition is reported as 22.6% (active). With CC(=O)N1CCN(C(=O)c2cc(-c3ccc(Cl)s3)nc3ccccc23)CC1 the inhibition was 26.1% (active). In the case of COc1ccc(N(CC(=O)N/N=C/c2cccs2)S(=O)(=O)c2ccc(OC)c(OC)c2)cc1, the inhibition is reported as 25.2% (active). In the case of C/C(=N\Nc1ncc(Cl)cc1Cl)c1ccc(S(=O)(=O)NCc2ccco2)cc1, the inhibition is reported as 28.7% (active). For Oc1ccccc1N1CCN(c2ncnc3sc(-c4ccccc4)cc23)CC1, the inhibition was 30.2% (active). COC(=O)Cc1nnn2c1[C@H](C)[C@H](c1ccccc1[N+](=O)[O-])OCC2 gave an inhibition of 5.35%. CCc1ccc2c(c1)NC(=O)C2(C)Cc1ccc(OC(F)(F)F)cc1 (stereo not given) gave an inhibition of 4.79%. For CSCCC(NC(=O)COc1ccccc1)C(=O)OCC(=O)c1cc2ccccc2o1 (stereo not given), the inhibition was 24.2% (active). For CCC(=O)Oc1cccc(C(=O)Nc2ccc(-c3nnc(-c4ccco4)o3)cc2)c1, the inhibition was 26.1% (active). For C=CCc1cc(S(=O)(=O)c2ccc(O)c(CC=C)c2)ccc1O, the inhibition was 18.2%. In the case of Cc1cc(Br)ccc1NC(=O)c1cnc(N2CCN(c3ccccn3)CC2)c2ccccc12, the inhibition is reported as 38.4% (active). In the case of CCN=C1SC(CC(=O)Nc2ccc(C)cc2)C(=O)N1CC (stereo not given), the inhibition is reported as 29.4% (active). In the case of COc1ccc(Cl)cc1NC(=O)CCS(=O)(=O)c1cc2c(cc1C)NC(=O)CO2, the inhibition is reported as 23.5% (active). Molecule Cc1onc(-c2c(F)cccc2Cl)c1C(=O)Nc1cccc(S(=O)(=O)N2CCCCC2)c1 has an inhibition of 19.7%. With CNC(=O)c1ccsc1NC(=O)c1ccc(S(=O)(=O)N2CCc3ccccc32)cc1 the inhibition was 32.3% (active). With C=CCC[C@H](Cc1ccc(F)cc1)C(=O)OC[C@H](C)NC(=O)[C@H](CC=C)CC(=O)N(CCO)Cc1ccccc1 the inhibition was 27.6% (active). In the case of O=C1c2ccccc2C(=O)N1CCC#Cc1ccc2cc(C3(O)CCCCC3)oc(=O)c2c1, the inhibition is reported as 44% (active). In the case of C[C@H](NC(=O)c1nc[nH]c1C(=O)NCC(=O)OC(C)(C)C)C(=O)OCc1ccccc1, the inhibition is reported as 23.6% (active). For Cc1ccc(-n2c(C)cc(/C=N\NC(=O)CC(=O)NC(C)C)c2C)cc1, the inhibition was 7.15%. In the case of Cc1nn(-c2ccccc2)c(C)c1NC(=O)COC(=O)c1cc(Cl)ccc1O, the inhibition is reported as 32.8% (active). With COC(=O)C1=C(C)N(Cc2ccc(F)cc2)C(=S)NC1c1cccc(Cl)c1 (stereo not given) the inhibition was 23.3% (active). With Cc1ccc(SCc2c(C(=O)N/N=C/c3cccnc3)nnn2-c2nonc2N)cc1 the inhibition was 38.4% (active). In the case of COc1ccc(-c2cc(C(=O)N(C)Cc3ccc(OC)c(OC)c3OC)c3ccccc3n2)cc1OC, the inhibition is reported as 30.9% (active). For Cc1nc(N2CCN(c3ccccn3)CC2)c2c(C)c(C(=O)Nc3ccc(F)cc3)sc2n1, the inhibition was 36.4% (active). In the case of CC/C(=N/Nc1ccccc1)c1cnnc(SC)n1, the inhibition is reported as 16.8%. In the case of Fc1ccc(/C=N/Nc2nc(-c3cccnc3)nc3ccccc23)cc1, the inhibition is reported as 25.1% (active).
